Screens: PubChem BioAssay, National Center for Advancing Translational Sciences (NCATS)
Most compounds without a hit are left out; they make up all but 2.4% or so of the library.
D2 ag-1: human D2 receptor agonism in beta-arrestin assay; P14416; activation, % (no concentration beside the values); DiscoveRx PathHunter D2 beta-arrestin, luminescence, 90 min; 100% = 57 uM dopamine signal; 360,000 compounds, 0.084% hits; in the data active means activation above about 40%
Target sequence (P14416 whole entry, looked up): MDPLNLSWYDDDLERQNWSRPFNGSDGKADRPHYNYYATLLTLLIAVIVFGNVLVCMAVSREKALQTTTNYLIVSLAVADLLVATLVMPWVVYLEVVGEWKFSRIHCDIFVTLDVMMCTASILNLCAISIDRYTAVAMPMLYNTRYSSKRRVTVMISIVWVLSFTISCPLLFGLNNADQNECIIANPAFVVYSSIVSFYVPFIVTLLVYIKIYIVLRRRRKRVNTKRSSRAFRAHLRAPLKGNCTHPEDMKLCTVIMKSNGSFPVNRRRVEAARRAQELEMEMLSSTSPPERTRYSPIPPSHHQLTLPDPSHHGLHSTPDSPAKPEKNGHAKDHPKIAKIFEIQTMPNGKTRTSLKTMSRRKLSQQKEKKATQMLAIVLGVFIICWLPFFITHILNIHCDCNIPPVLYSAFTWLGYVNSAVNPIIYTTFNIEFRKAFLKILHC
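Agonist mode: compounds alone added to overnight-plated D2 PathHunter cells for 90 min at 37 C, with 57 uM final dopamine (EC100) defining full response. Beta-arrestin recruitment detected by chemiluminescent reagent, read after 1 h at ambient temperature.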
D2 antag: antagonizes the human D2 dopamine receptor; P14416; 340,000 compounds, 2% hits; inhibition, % at 10 µM; HEK293 TREx D2 cells, calcium flux, dopamine EC80; in the data active means inhibition above about 30%; inactive means below that, where a call was filed; further: 0% is about no effect
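Measurement of antagonist activity uses fluorescent calcium dye in inducible HEK293 T-REx D2 cells: 10 s baseline, compound addition with 180 s read, EC80 dopamine addition with a further 180 s read.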
D2 PAM-1: D2 dopamine receptor (human) potentiation. HEK293 T-REx D2, calcium flux, EC20 dopamine potentiation. 340,000 compounds, 0.34% hits. potentiation, % at 10 µM;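 active means potentiation over 3 SD above the plate norm, cut at about 30% in these data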; further: 0% is about no effect
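Cells plated with tetracycline inducer and held overnight at 30 C; calcium dye loaded 30–90 min at room temperature; baseline taken, compound added and read 180 s; EC20 dopamine then added and read 180 s.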
D2 ag-2: agonists of human D2 dopamine receptor; P14416; HEK293 T-REx D2 cells, calcium flux agonist mode; activation, % at 2 µM; 340,000 compounds, 0.53% hits; AID 485358;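 active means activation over 3 SD above normal in the single-dose calcium agonist read, cut at about 30% in these data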; further: 0% is about no effect
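HEK293 Trex D2 cells, tetracycline-induced, o/n 30 C 5% CO2; no-wash Ca dye, RT 30–90 min; 10-cycle baseline, 23 nl cpd added, kinetic Ca read 180 s; agonist hits = positive Ca response.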
D2 PAM-2: human D2 receptor positive allosteric modulation. P14416. DiscoveRx D2 beta-arrestin cells, luminescence, 90 min; 100% = 57 uM dopamine signal. potentiation, % (no concentration beside the values). 360,000 compounds, 0.23% hits; in the data active means potentiation above about 50%
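PathHunter beta-arrestin assay in DiscoveRx D2 cells. Compounds were added with an EC20 of dopamine (50 nM final) for 90 min at 37 deg C. Luminescence was read 1 h after detection reagent, with 57 uM dopamine as the EC100 control.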
Starred values were filed as active, the others as inactive; ? = inconclusive; / = no result shown; ! = not confirmed by another sample.

SMILES	D2 ag-1	D2 antag	D2 PAM-1	D2 ag-2	D2 PAM-2
O=C1CC(C(=O)Nc2ccc(F)c(Cl)c2)N=C(N2CCCCC2)N1 (configuration not stated)	-3	30*	-21	0	-10
Cc1onc(-c2ccccc2Cl)c1C(=O)O/N=C(\N)c1ccccc1	43*	5	-1	-2	?
Cc1ccc(C(=O)NC2CC3CCCC(C2)N3Cc2ccccc2)cc1 (configuration not stated)	-1	4	-29	1	-34
Cc1cccc(C(=O)O/N=C(\N)c2ccc(Cl)cc2)c1	46*	14	-9	0	-6
COc1cc(OC)cc(C(=O)NC(=S)N2CCCCC2c2cccnc2)c1 (configuration not stated)	-2	41*	5	-1	-12
O=C(c1ccco1)N1N=C2CCCCCC2C1(O)C(F)(F)F (configuration not stated)	-3	-5	32*	-1	1
CCCCOC(=O)c1ccc(NC(=O)CN2C(=O)NC3(CCCCCC3)C2=O)cc1	-2	2	5	1	-1
Cn1c(CCCOc2ccc(Cl)cc2Cl)nnc1SCC(=O)Nc1nccs1	2	32*	2	1	0
CCOC(=O)CCCCCC(=O)Nc1ccc2c(c1)C(=O)N([C@@H](C)CO)C[C@@H](C)[C@H](CN(C)C(=O)Nc1ccccc1)OCCCC[C@H](C)O2	-4	/	/	/	-3
CC(C)[C@H](NC(N)=O)C(=O)NCCc1ccc(Cl)cc1	-4	-4	-2	0	-3
c1ccc(CN(CC2=NCCN2)c2ccccc2)cc1	-6	41*!	1	2	-17
CC(C)NS(=O)(=O)c1ccc(OCC(=O)N2CCCC2)cc1	0	/	-8	/	-17
O=C1N(CN2CCN(c3cccc(Cl)c3)CC2)c2ccccc2C12OCCCO2	-1	33*	-22	1	-17
CCN(Cc1ccccc1)C(c1cccs1)c1nnnn1C1CCCCC1 (configuration not stated)	-4	8	2	0	-30
CC(=O)Nc1ccc(S(=O)(=O)N2CCC3(CC2)CC(=O)c2ccccc2O3)cc1	0	-29	11	-1	-9
CC1CN(C)C(C)CC1OC(=O)C(c1ccccc1)c1ccccc1 (configuration not stated)	-5	/	/	/	-17
CC1(C)Cc2c(sc(/N=C/N3CCCCCC3)c2C#N)C(C)(C)N1	-3	6	4	2	-1
N/C(=N\OC(=O)c1ccc(Cl)cc1Cl)c1ccccn1	0	-24	7	0	5
COCc1ccc(CN2CCC(C(=O)Nc3cccc(-c4cccc(Cl)c4)c3)CC2)o1	-1	34*	-14	0	-21
Cc1onc(C(=O)Nc2sc3c(c2C#N)CCCC3)c1[N+](=O)[O-]	-1	-3	-31	37*	-1
CCN(CC(O)CON=C1c2ccccc2-c2ccccc21)S(=O)(=O)c1ccc(C)cc1 (configuration not stated)	-1	34*	2	2	-21
N/C(Cc1ccc(Cl)cc1Cl)=N\OC(=O)Cc1cccs1	-1	3	7	0	-1
OC(c1cccc(Cl)c1)c1nccc2ccccc12 (configuration not stated)	-2	-3	2	0	-5
COc1ccc(F)cc1S(=O)(=O)NCCc1c(C)[nH]c2c(Cl)cccc12	/	/	1	0	/
O=C(NC1CCN(Cc2ccccc2)CC1)c1cccc(Br)c1	-1	98*	-26	0	-13
SMILES	D2 ag-1	D2 antag	D2 PAM-1	D2 ag-2	D2 PAM-2
CC(C)c1ccccc1NC(=S)N1CCN(Cc2ccc3c(c2)OCO3)CC1	-4	33*	-23	2	-15
COCCNC(=O)C1=C(N)C(C(=O)Nc2ccc(C)c(S(=O)(=O)N3CCCCC3)c2)SC1=Nc1ccc(C)cc1C (configuration not stated)	-1	/	/	/	8
CN(C)S(=O)(=O)c1cccc(NC(=O)CNc2cccc(S(=O)(=O)N3CCCCC3)c2)c1	-2	/	/	/	-14
O=C(CN1CCN(c2ccccc2F)CC1)Nc1ccc2c(c1)CCC2	4	69*	-22	-1	-1
Cc1ccc(OCCN2CCN(CC(O)Cn3c4ccccc4c4ccccc43)CC2)cc1 (configuration not stated)	/	63*	-31	63*	/
CCc1nc(N2CCC3(CC2)OCCO3)c2nnn(Cc3ccccc3Cl)c2n1	0	-9	34*	0	-3
COc1ccc(-n2ncc(C(C)NS(=O)(=O)c3ccc(C)s3)c2C)cc1 (configuration not stated)	1	-5	12	0	-10
Cc1cccn2c(CNCCc3ccco3)c(C(=O)N3CCOCC3)nc12	1	10	-5	0	-14
Cc1cc(=O)n(Cc2c(F)cccc2Cl)c2c1c(C)nn2C	/	/	-2	0	/
CCN=c1scc(C)n1/N=C/c1cc(Br)c(O)c(Br)c1	-2	-18	-4	0	-1
CCCCC1=CC2=C(c3ccco3)C(=O)C(C)(OC(=O)c3ccc(OC)cc3)C(=O)C2=CN1Cc1ccc2c(c1)OCO2 (configuration not stated)	0	33*	0	0	-16
Cc1c(C)c2ccc(OC(C)C(=O)N3C[C@H]4C[C@@H](C3)c3cccc(=O)n3C4)c(C)c2oc1=O (some centres not stated)	-7	15	-5	0	-20
CC(=O)Nc1cc(-c2cccc(C(=O)N(C)C)c2)cn2c(-c3cccc(C(F)(F)F)c3)cnc12	-3	/	/	/	-6
CC1CCCCN1CCCNC(=O)CN1C(=O)c2cccnc2Oc2ccccc21 (configuration not stated)	-3	5	-7	0	-15
O=C(CSc1ncc(-c2ccc(F)cc2)n1Cc1ccco1)Nc1ccc2c(c1)OCO2	-3	37*	-16	1	-24
C[C@H](NC(=O)OCc1ccccc1)c1nnc([C@H](Cc2ccccc2)NC(=O)OC(C)(C)C)o1	0	31*	8	1	-5
O=C(c1n[nH]c2ccccc12)N1CCOCC1	0	39*	-12	1	-5
CCOC(=O)C(C)Oc1cccc2c(=O)n(CC(=O)Nc3ccc(OC)cc3)ccc12 (configuration not stated)	-4	/	/	/	-7
O=C1CCC(C(=O)N2CCN(c3cnccn3)CC2)CN1CCc1ccccc1 (configuration not stated)	-1	/	/	/	-10
CCOC(=O)C1=C(C)N(CCCCCC(=O)O)C(=O)NC1c1cccc([N+](=O)[O-])c1 (configuration not stated)	0	2	6	0	-25
Cc1cc(OC(=O)c2ccco2)c(Sc2ccccc2[N+](=O)[O-])c(=O)o1	-5	34*	3	1	-9
Cc1sc2ncnc(SCC(=O)NC3CCCC3)c2c1C	-2	32*	/	-3	-1
